# Measurements reported in PubChem BioAssay (NCATS).
# Inconclusive results are not listed. Activity calls are given as the source filed them. Unless noted, the call rests on the fitted dose curve.
# Assays:
# [1] = target: Glucocorticoid receptor (Homo sapiens) (UniProt P04150); test: qHTS assay for small molecule agonists of glucocorticoid receptor signaling (AID 588532; active means well fitted curve in the direction sought with a large enough effect in the signal ratio, with a control signal flat; the % refers to the signal ratio;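 further: 100% = dexamethasone at 0.1 µM and 0% = DMSO only wells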); conditions: HeLa MMTV-bla, beta-lactamase ratio, agonist, 18 h; activation: stronger effect = higher value, percent of dexamethasone control, DMSO zero
# Method in brief: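 Titration series, up to 92 uM, applied to GRE-bla HeLa cells for 18 h at 37 C. Detection by CCF4 FRET substrate after 2 h at RT.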
# [2] = target: Peroxisome proliferator-activated receptor delta (Homo sapiens) (UniProt Q03181); test: qHTS assay for small molecule agonists of peroxisome proliferator-activated receptor delta signaling (AID 588534);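 further: 0% = DMSO basal wells and 100% = positive control agonist at 10 µM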
# Method in brief: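 Fluorescence from CCF4 substrate cleavage by beta-lactamase reporter, read 2 hrs at RT, measured agonist activity. Compounds were tested with 18 hrs exposure at 37 C. Concentration-response data fitted to Hill equation.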
# [3] = qHTS assay for small molecule antagonists of peroxisome proliferator-activated receptor delta signaling (AID 588535; active means well fitted inhibition curve with a large enough effect in the signal ratio, with a control signal flat, not every such curve was filed as active; the % refers to the signal ratio;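 on max response: cells co-treated with a PPAR-delta agonist as stimulator during compound exposure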); conditions: HEK293T PPARd-UAS-bla, beta-lactamase FRET ratio, 18 h; 460 nm channel
# Method in brief: (§1)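 Reporter: UAS-bla under PPAR-delta response element, HEK293T host. Medium: 2% charcoal/dextran FBS. Dosing: titration, 18 hrs, 37 C. Detection: CCF4, 2 hrs RT, 405 ex/460 and 530 em.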
# [4] = target: Peroxisome proliferator-activated receptor delta (Homo sapiens) (UniProt Q03181); test: as above
# Method in brief: as §1
# [5] = target: Peroxisome proliferator-activated receptor gamma (Homo sapiens) (UniProt P37231); test: qHTS assay for small molecule agonists of peroxisome proliferator-activated receptor gamma signaling (AID 588536; active means well fitted curve in the direction sought with a large enough effect in the signal ratio, with a control signal flat, not every such curve was filed as active; the % refers to the signal ratio;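 further: 0% = DMSO basal wells and 100% = rosiglitazone at 2 µM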)
# Method in brief: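 Test agents, titrated, stimulated HEK293 UAS-bla cells overnight (16 h, 37 C). Substrate CCF4 was then added for two hours at room temperature before fluorescence reading.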
# [6] = target: Peroxisome proliferator-activated receptor gamma (Homo sapiens) (UniProt P37231); test: qHTS assay for small molecule antagonists of peroxisome proliferator-activated receptor gamma signaling (AID 588537; active means well fitted inhibition curve with a large enough effect in the signal ratio, with a control signal flat, not every such curve was filed as active; the % refers to the signal ratio;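 further: reporter cells co-stimulated with 50 nM rosiglitazone agonist during compound treatment; % of control where 0% means no effect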)
# Method in brief: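 We seeded GeneBLAzer HEK293 reporter cells at 3000 per well, allowed 6-6.5 h attachment at 37 C, then co-treated with test compound titrations and 50 nM rosiglitazone overnight (16 h). Inhibition was quantified from 460/530 nm emission ratios.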
# [7] = target: Vitamin D3 receptor (Homo sapiens) (UniProt P11473); test: qHTS assay for small molecule antagonists of vitamin D receptor signaling (AID 588541);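 further: receptor activated by calcitriol during compound treatment; series mostly up to about 77 µM; on the % scale 0 is the no-effect control and ±100 the full control effect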
# Method in brief: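 VDR-UAS-bla HEK293T cells (2000/well, 2% charcoal-stripped FBS) were treated with titrated compounds plus 1-alpha,25-dihydroxyvitamin D3 (50 nM or 3 nM final) for 16 h at 37 C. CCF4 beta-lactamase fluorescence was read; Hill fits gave IC50.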
# [8] = target: Vitamin D3 receptor (Homo sapiens) (UniProt P11473); test: qHTS assay for small molecule agonists of vitamin D receptor signaling (AID 588543);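 further: 0% = DMSO basal and 100% = reference agonist control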
# Method in brief: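 VDR-UAS-bla HEK293T cells, 2000/well, 2% charcoal-stripped FBS; compound titration 16 h at 37 C; CCF4 beta-lactamase ratio read. Normalized to 50 nM 1-alpha,25-dihydroxyvitamin D3 (100%) and DMSO; Hill fit gives EC50, efficacy.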
# [9] = target: Retinoic acid receptor RXR-alpha (Homo sapiens) (UniProt P19793); test: qHTS assay for small molecule agonists of retinoid X receptor alpha signaling (AID 588544);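 further: 0% = DMSO basal wells and 100% = reference agonist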
# [10] = target: Thyroid hormone receptor beta (Homo sapiens) (UniProt P10828); test: qHTS assay for small molecule agonists of thyroid hormone receptor beta signaling (AID 588545);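 further: 0% = DMSO only and 100% = 10 nM T3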
# Method in brief: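 TR-UAS-bla-GripTite HEK 293 cells in medium with 2% charcoal/dextran FBS, 0.1 mM NEAA and 1 mM sodium pyruvate were treated with titrated compounds for 18 hrs at 37 C. Beta-lactamase reporter was read with CCF4 dye (ex 405, em 460/530 nm); EC50 from Hill fits.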
# [11] = qHTS assay for small molecule antagonists of retinoid X receptor alpha signaling (AID 588546; active means well fitted inhibition curve with a large enough effect in the signal ratio, with a control signal flat, not every such curve was filed as active; the % refers to the signal ratio;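 further: cells stimulated with 9-cis-retinoic acid as agonist; on the % scale 0 is the no-effect control and ±100 the full control effect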); conditions: HEK293T RXRa-UAS-bla, beta-lactamase ratio, antagonist mode; measured here: W530 green channel, cytotoxicity proxy
# Method in brief: (§2)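 Beta-lactamase reporter inhibition, read as CCF4 fluorescence ratio (ex 405, em 460/530 nm) after 2 h at RT. HEK293T UAS-bla cells, 2500/well, were stimulated with 9-cis-RA at 500 or 100 nM final alongside test compound for 18 h at 37 C.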
# [12] = target: Retinoic acid receptor RXR-alpha (Homo sapiens) (UniProt P19793); test: as above; conditions: HEK293T RXRa-UAS-bla, beta-lactamase ratio, antagonist mode
# Method in brief: as §2
# [13] = qHTS assay for small molecule activators of the p53 signaling pathway (AID 651743; active means well fitted activation curve with a large enough effect in the signal ratio, not every such curve was filed as active; the % refers to the signal ratio; further: series mostly up to about 92 µM; % of control where 0% means no effect); conditions: HCT-116 p53RE-bla, beta-lactamase FRET ratio, 16 h; activation: stronger effect = higher value
# Method in brief: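 Cell-based beta-lactamase reporter (p53 response elements, HCT-116 background). After a 5-hour preincubation, cells received compound for 16 hours at 37 C; substrate development ran 2 hours at room temperature.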
# [14] = qHTS assay for environmental chemicals that activate the Aryl hydrocarbon Receptor (AhR) signaling pathway (AID 651777; active means well fitted curve in the direction sought with a large enough effect; an effect the other way counts as inactive or inconclusive; further: % of control where 0% means no effect; nearly all actives have a fitted effect of over 15% in size); conditions: 1A2-DRE human hepatoma cells, luciferase, 24 h; activation: stronger effect = higher value
# Method in brief: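 Measured luciferase activity, read 30 min after One-Glo addition at room temperature, from human hepatoma cells bearing a dioxin response element–CYP1A2 promoter reporter and exposed to compound for 24 hr at 37 C.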
# [15] = target: Peroxisome proliferator-activated receptor alpha (Homo sapiens) (UniProt Q07869); test: qHTS assay for small molecule agonists of the peroxisome proliferator-activated receptor alpha (PPARalpha) signaling pathway (AID 651778; active means well fitted curve in the direction sought with a large enough effect; an effect the other way counts as inactive or inconclusive; further: % of control where 0% means no effect); conditions: PathHunter PPARalpha complementation, chemiluminescence, 6 h; max response: stronger effect = higher value
# Method in brief: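 Cells plated at 2,000/well and held overnight at 37 C, 5% CO2, then compound added by pin tool for 6 hr; after PathHunter detection reagent and 60 min at room temperature, chemiluminescence from enzyme complementation was read.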
# [16] = qHTS assay for small molecule agonists of the antioxidant response element (ARE) signaling pathway measured by Nrf2-dependant transcriptional activity (AID 720636; active means well fitted curve in the direction sought with a large enough effect in the repeat runs; an effect the other way counts as inactive or inconclusive;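 further: HepG2 cells with an ARE-driven luciferase reporter; % of control where 0% means no effect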)
# Method in brief: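 In HepG2 cells engineered with an Nrf2-responsive luciferase gene, ARE induction was quantified as luminescence after 16 hr compound treatment at 37 C.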
# [17] = qHTS assay for small molecule agonists of the antioxidant response element (ARE) signaling pathway measured by Nrf2-dependant transcriptional activity - cell viability counter screen (AID 720653; active means well fitted curve in the direction sought with a large enough effect in the repeat runs; an effect the other way counts as inactive or inconclusive; further: on the % scale 0 is the no-effect control and ±100 the full control effect); conditions: ARE-bla HepG2 viability, CellTiter-Glo ATP luminescence, 16 h; max response: stronger effect = lower value
# Method in brief: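 ARE-bla HepG2 cells (2,000/well) rested 5 hrs at 37C/5% CO2, then exposed to compounds in DMSO for 16 hrs. Viability was read in the same wells as intracellular ATP by luminescence, 30 min at room temperature after reagent addition.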
# [18] = qHTS assay for cell viability of HEK293 cells (AID 743288; active means well fitted curve in the direction sought with a large enough effect; an effect the other way counts as inactive or inconclusive; further: on the % scale 0 is the no-effect control and ±100 the full control effect; nearly all actives have a fitted effect of over 50% in size); conditions: ATP luminescence (CellTiter-Glo), 18 h; max response: stronger effect = lower value
# Method in brief: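 Parental HEK293 cells, 2,000 per well, preincubated at least 5 h at 37 C, then exposed to compounds in DMSO for 18 h at 37 C. Viability by CellTiter-Glo ATP luminescence after 30 min at room temperature.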
# [19] = qHTS assay for cell viability of the p53RE-bla HCT-116 cell line (AID 743292; active means well fitted curve in the direction sought with a large enough effect; an effect the other way counts as inactive or inconclusive; further: on the % scale 0 is the no-effect control and ±100 the full control effect; nearly all actives have a fitted effect of over 55% in size)
# Method in brief: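 Intracellular ATP of p53RE-bla HCT-116 cells measured by luciferase luminescence following 16 h compound incubation at 37 C; DMSO-only wells served as vehicle controls.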
# [20] = target: Nuclear receptor subfamily 1 group I member 2 (Rattus norvegicus) (UniProt Q9R1A7); test: qHTS assay for small molecule activators of the rat pregnane X receptor (rPXR) signaling pathway (AID 651751; call rule not given here; further: 0% is about no effect); conditions: rPXR reporter cells, luciferase (One-Glo), 24 h
# Chain of Nuclear receptor subfamily 1 group I member 2 (Rattus norvegicus) (Q9R1A7 whole entry, looked up): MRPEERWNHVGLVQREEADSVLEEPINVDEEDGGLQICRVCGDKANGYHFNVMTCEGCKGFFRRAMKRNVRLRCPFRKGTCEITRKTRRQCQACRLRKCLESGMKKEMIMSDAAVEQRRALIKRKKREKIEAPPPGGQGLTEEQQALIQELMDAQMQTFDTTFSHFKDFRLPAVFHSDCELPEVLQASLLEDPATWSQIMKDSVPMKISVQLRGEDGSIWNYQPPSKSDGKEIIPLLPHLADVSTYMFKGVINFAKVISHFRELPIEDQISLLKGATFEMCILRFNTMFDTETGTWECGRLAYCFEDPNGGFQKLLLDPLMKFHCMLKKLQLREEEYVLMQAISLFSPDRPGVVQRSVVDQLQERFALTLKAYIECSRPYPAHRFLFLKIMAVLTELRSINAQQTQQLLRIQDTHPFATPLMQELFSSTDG
# Chain of Retinoic acid receptor RXR-alpha (Homo sapiens) (P19793 whole entry, looked up): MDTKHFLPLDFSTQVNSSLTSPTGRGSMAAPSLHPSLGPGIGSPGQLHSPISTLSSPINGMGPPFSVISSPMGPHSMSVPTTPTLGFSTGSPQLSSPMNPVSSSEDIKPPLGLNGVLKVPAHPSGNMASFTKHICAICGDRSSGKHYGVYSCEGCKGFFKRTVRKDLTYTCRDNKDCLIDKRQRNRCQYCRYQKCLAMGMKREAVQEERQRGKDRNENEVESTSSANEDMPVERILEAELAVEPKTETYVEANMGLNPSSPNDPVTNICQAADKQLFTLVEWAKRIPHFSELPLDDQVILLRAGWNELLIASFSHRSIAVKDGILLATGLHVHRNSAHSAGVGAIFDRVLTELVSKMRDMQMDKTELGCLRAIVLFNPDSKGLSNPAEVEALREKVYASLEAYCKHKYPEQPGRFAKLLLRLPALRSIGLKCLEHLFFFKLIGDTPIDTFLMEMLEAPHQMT
# Chain of Glucocorticoid receptor (Homo sapiens) (P04150 whole entry, looked up): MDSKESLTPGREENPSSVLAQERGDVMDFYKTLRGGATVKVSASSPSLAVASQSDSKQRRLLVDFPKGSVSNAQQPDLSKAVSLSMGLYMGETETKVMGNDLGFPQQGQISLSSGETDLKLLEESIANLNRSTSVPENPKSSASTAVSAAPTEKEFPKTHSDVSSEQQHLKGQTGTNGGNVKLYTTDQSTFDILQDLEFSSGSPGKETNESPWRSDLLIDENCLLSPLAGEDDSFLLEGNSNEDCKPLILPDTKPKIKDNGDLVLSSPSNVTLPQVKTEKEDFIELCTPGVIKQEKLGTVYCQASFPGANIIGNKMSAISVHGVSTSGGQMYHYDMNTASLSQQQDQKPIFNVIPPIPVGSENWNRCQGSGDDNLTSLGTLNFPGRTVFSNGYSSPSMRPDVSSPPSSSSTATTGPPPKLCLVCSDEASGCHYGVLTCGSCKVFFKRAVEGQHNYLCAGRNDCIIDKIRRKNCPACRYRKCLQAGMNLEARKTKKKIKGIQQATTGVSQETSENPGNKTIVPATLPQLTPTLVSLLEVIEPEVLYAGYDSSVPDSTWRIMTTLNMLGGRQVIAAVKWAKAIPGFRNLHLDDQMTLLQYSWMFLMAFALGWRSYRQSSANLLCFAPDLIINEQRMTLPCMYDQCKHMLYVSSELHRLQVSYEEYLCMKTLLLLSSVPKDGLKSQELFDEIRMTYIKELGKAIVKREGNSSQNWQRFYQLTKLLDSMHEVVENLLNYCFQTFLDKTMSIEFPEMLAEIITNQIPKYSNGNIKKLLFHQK
# Chain of Vitamin D3 receptor (Homo sapiens) (P11473 whole entry, looked up): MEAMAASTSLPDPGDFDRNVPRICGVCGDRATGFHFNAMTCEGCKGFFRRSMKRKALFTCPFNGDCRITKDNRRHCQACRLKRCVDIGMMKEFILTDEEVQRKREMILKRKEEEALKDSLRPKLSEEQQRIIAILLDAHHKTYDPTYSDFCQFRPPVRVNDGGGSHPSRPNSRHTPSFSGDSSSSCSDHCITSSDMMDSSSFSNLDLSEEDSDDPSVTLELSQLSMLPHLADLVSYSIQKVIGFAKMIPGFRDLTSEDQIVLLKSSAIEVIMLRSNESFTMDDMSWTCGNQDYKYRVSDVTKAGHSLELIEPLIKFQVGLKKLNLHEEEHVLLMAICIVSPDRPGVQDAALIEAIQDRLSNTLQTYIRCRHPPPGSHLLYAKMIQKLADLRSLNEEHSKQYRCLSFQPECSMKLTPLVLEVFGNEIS
# Chain of Thyroid hormone receptor beta (Homo sapiens) (P10828 whole entry, looked up): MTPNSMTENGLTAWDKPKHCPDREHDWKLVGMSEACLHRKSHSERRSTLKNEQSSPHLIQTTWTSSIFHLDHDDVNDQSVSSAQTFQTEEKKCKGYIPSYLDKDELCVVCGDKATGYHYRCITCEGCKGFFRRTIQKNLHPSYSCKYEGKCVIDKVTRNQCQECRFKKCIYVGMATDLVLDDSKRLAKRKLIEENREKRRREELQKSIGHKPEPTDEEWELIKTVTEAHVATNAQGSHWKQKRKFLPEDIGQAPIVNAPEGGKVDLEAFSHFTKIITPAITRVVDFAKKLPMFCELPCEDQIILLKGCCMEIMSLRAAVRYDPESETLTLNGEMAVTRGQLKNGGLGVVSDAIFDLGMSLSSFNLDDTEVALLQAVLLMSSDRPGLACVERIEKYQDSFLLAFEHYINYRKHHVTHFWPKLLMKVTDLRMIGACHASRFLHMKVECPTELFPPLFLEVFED
# Chain of Peroxisome proliferator-activated receptor gamma (Homo sapiens) (P37231 whole entry, looked up): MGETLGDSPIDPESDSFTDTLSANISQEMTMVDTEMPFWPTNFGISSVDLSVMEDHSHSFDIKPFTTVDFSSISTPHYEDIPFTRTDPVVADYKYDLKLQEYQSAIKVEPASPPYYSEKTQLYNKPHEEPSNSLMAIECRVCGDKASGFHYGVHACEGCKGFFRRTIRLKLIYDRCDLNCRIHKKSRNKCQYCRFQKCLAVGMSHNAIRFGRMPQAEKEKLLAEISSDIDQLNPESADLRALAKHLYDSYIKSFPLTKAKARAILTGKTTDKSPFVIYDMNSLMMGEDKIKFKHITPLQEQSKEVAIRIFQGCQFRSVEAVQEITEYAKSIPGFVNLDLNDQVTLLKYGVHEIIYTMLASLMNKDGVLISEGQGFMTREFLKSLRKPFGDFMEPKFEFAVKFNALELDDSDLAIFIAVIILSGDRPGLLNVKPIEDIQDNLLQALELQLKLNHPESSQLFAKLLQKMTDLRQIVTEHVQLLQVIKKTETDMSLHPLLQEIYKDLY
# Chain of Peroxisome proliferator-activated receptor delta (Homo sapiens) (Q03181 whole entry, looked up): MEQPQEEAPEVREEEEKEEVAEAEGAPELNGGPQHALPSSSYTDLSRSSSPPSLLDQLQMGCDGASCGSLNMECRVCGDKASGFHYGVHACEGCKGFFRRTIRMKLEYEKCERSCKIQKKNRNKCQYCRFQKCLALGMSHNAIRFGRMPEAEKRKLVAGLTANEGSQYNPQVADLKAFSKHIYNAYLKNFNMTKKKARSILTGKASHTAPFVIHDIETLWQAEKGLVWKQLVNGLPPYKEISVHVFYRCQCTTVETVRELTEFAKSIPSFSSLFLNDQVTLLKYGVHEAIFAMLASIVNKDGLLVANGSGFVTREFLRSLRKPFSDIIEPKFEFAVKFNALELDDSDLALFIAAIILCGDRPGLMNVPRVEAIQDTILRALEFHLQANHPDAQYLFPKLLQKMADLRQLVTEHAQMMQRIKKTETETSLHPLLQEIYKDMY
# Chain of Peroxisome proliferator-activated receptor alpha (Homo sapiens) (Q07869 whole entry, looked up): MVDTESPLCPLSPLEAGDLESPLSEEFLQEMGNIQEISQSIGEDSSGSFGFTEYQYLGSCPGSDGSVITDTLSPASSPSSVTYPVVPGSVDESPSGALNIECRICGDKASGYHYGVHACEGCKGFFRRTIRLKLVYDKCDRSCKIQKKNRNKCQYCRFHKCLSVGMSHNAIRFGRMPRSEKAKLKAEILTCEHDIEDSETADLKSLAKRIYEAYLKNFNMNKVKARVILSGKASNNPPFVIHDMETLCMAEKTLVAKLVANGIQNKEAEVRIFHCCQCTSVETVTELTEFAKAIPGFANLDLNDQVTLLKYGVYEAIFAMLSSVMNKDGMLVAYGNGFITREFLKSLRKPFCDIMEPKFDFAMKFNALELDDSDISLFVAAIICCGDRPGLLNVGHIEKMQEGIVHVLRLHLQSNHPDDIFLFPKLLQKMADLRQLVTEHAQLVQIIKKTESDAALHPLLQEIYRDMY
Compound,activation [1],outcome [2],max response [3],Potency [4],Potency [5],Potency [6],Potency [7],outcome [8],Potency [9],Potency [10],max response [11],max response [12],activation [13],activation [14],max response [15],Potency [16],max response [17],max response [18],Potency [19],max response [20]
Nc1cnn(-c2ccccc2)c(=O)c1Cl,-1.22% (inactive),inactive,13.7%,inactive,inactive,inactive,inactive,inactive,inactive,inactive,-1.68%,-7.65% (inactive),-0.0509% (inactive),6.85% (inactive),-1.54% (inactive),inactive,11.3% (inactive),-10.4% (inactive),inactive,4.89% (inactive)
CCNC(=O)NC(=O)/C(C#N)=N/OC,–,inactive,9.94%,inactive,inactive,inactive,inactive,inactive,inactive,inactive,-2.66%,12.8% (inactive),–,0.625% (inactive),0.388% (inactive),inactive,-0.764% (inactive),-16.3% (inactive),inactive,–
CC(C)(C)OOC(C)(C)c1ccc(C(C)(C)OOC(C)(C)C)cc1,-6.76% (inactive),inactive,6.63%,inactive,–,inactive,inactive,–,inactive,inactive,-15.9%,-5.44% (inactive),0.499% (inactive),0.613% (inactive),0.719% (inactive),inactive,-7.74% (inactive),-8.57% (inactive),inactive,4.08% (inactive)
CCOC(=O)C(Cl)Cc1cc(-n2nc(C)n(C(F)F)c2=O)c(F)cc1Cl (stereo not drawn),-0.667% (inactive),inactive,64.4%,inactive,inactive,–,inactive,inactive,inactive,inactive,13.3%,-48.3% (inactive),1.44% (inactive),1.53% (inactive),11% (inactive),inactive,-4.81% (inactive),-19.9% (inactive),inactive,-2.22% (inactive)
COC[C@H](C)N(C(=O)CCl)c1c(C)csc1C,–,–,-36.8%,inactive,inactive,–,inactive,inactive,–,inactive,-0.446%,-19.4% (inactive),-5.41% (inactive),-2.7% (inactive),-0.842% (inactive),–,0.25% (inactive),-14.5% (inactive),inactive,0.618% (inactive)
CC1=C(C(=O)Nc2ccccc2)SCCO1,-5.7% (inactive),inactive,–,–,inactive,inactive,inactive,inactive,inactive,inactive,-5.88%,-6.74% (inactive),1.21% (inactive),–,-3.16% (inactive),–,-4.21% (inactive),–,inactive,–
